DT40 TDP1 CPT: qHTS for Inhibitors of human tyrosyl-DNA phosphodiesterase 1 (TDP1): qHTS in cells in presence of CPT; 420,000 compounds, 12% hits; Potency, µM (series often up to 46.2 µM), without a hit: at the top dose activity change, negative = growth inhibition, most hits filed as inhibitors; chicken DT40 Tdp1-/-;hTDP1 cells + 20 nM CPT, ATP luminescence, 48 h; AID 686979, 2013; further: potency means the concentration at half of the fitted maximal effect; nearly all actives have a fitted effect of over 55% in size
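Chicken DT40 Tdp1-/- cells stably complemented with human TDP1 were seeded at 400 cells/well in medium containing 20 nM camptothecin, exposed to pin-transferred compounds, and grown at 37 °C for at least 48 hr. Viability was read as ATP luminescence.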
uPA surface inh: qHTS for Inhibitors of Cell Surface uPA Generation; cell surface uPA generation assay, qHTS; AID 540303, 2011; 330,000 compounds, 0.31% hits; Potency, µM (series often up to 38.3 µM), inactives show at the highest dose activity change, negative = inhibition, actives largely listed as inhibitors; active means well fitted inhibition curve with a large enough effect; inconclusive means small, poorly fitted or top-dose-only effect; inactive means no such curve, though single readings can be large or run the other way; tested in mouse RAW 264.7 cells; further: potency means the concentration at half of the fitted maximal effect; nearly all actives have a fitted effect of over 55% in size
IL1B secr inh: qHTS for Inhibitors of Inflammasome Signaling: IL-1-beta AlphaLISA Primary Screen; THP-1 LPS/ATP IL-1B secretion, AlphaLISA, 16 h; active compounds read low; 360,000 compounds, 4.7% hits; activity change, % at 57.5 µM; in the data active means activity change below about -50%; inconclusive means mostly about -30% to -49%
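Secreted IL-1B measured by AlphaLISA bead assay after 16 h compound exposure of THP-1 cells; compounds (final up to 57.5 uM) added 1 h before LPS (250 ng/mL) and ATP (1.25 mM) stimulation; lower signal means less secretion.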
DT40 TDP1 no CPT: qHTS for Inhibitors of human tyrosyl-DNA phosphodiesterase 1 (TDP1): qHTS in cells in absence of CPT; 420,000 compounds, 15% hits; Potency, µM (top dose mostly 46.2 µM), for the others: top-dose activity change, negative = growth inhibition, most hits filed as inhibitors; DT40 Tdp1-/- hTDP1 cells, no CPT, ATP luminescence, 48 h; further: potency means the concentration at half of the fitted maximal effect; nearly all actives have a fitted effect of over 55% in size
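Seeded 400 DT40-hTDP1 cells/well (vehicle DMSO, no 20 nM CPT); pinned compounds; ≥48 hr at 37 °C; CellTiter-Glo luminescence as viability measure.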
HT1080 IDH1KD tx: qHTS for induction of synthetic lethality in tumor cells producing 2HG: qHTS for the HT-1080-IDH1KD cell line | 360,000 compounds, 2% hits | Potency, µM (highest dose often 46.1 µM), for inactives: at the top dose activity, negative = toxicity, actives largely listed as cytotoxic | HT-1080 IDH1 knockdown viability, ATP luminescence, 48 h;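 further: potency means the concentration at half of the fitted maximal effect; 0% = DMSO wells and -100% = cell-free medium wells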
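IDH1KD HT-1080 cells, 750/well, RPMI + 5% FBS; compound pinned after 2 h settling; 48 h, 37 °C; CellTiter-Glo luminescence; % activity normalised to DMSO and no-cell wells; curves fitted, classed by r2 and efficacy.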
HT1080NT lethal: qHTS for induction of synthetic lethality in tumor cells producing 2HG: qHTS for the HT-1080-NT fibrosarcoma cell line; HT-1080-NT fibrosarcoma viability, CellTiter-Glo ATP luminescence, 48 h; Potency, µM (titrated, usually from 46.1 µM), without a hit: at the highest dose activity, negative = less viability, hits mostly cytotoxic; 360,000 compounds, 1.6% hits;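 further: NT is the 2HG producing partner of a matched IDH1 knockdown line; potency means the concentration at half of the fitted maximal effect; 0% = DMSO-treated cells and -100% = media-only wells without cells; nearly all actives have a fitted effect of over 55% in size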
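Viability by CellTiter-Glo luminescence after 48 h compound exposure at 37C of HT-1080-NT cells (750/well, RPMI, 5% FBS). % activity scaled between DMSO wells and medium-only wells, then curve-fitted and categorized by curve class.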
The depositor's hits bear a star; ? = inconclusive; nt = not tested or not shown; [ ] = remark or other dose. Compounds with a hit are over-represented: about 19% of the library has one in this group of screens. Unless noted, the call rests on the fitted dose curve; in most records, active means well fitted curve in the direction sought with a large enough effect; inconclusive means small, poorly fitted or top-dose-only effect, or another doubt; inactive means no such curve, though single readings can be large; an effect the other way counts as inactive or inconclusive. Unless noted, on the % scale 0 is the no-effect control and ±100 the full control effect.

SMILES	DT40 TDP1 CPT	uPA surface inh	IL1B secr inh	DT40 TDP1 no CPT	HT1080 IDH1KD tx	HT1080NT lethal
COc1ccc(C)cc1S(=O)(=O)Nc1cccc(-c2cn3cccnc3n2)c1	6.0%	-6.8%	-19.8	?	-5.0%	-9.7%
COc1ccc(C(=O)Nc2cc(-c3ccccc3)nn2-c2ccccc2F)cc1	23.1µM*	6.7%	?	?	-3.2%	-16.6%
COC(=O)c1ccc(NS(=O)(=O)c2ccc(-c3cc(C)no3)s2)cc1	?	-2.3%	20.7	?	-20.1%	-4.6%
CCN(CC)S(=O)(=O)c1ccc(N/N=C(\C)c2ccc3c(c2)OCO3)c([N+](=O)[O-])c1	?	-11.1%	-9.4	14.6µM*	6.0%	-4.6%
O=C(COc1ccccc1)Nc1cccc(-c2nc3cc4ccccc4cc3[nH]2)c1	14.6µM*	nt	-84.6*	20.6µM*	?	?
COc1ccc2cc(C3(C)NC(=O)N(CC(=O)NCC(F)(F)F)C3=O)ccc2c1 (centres undefined)	2.2%	-10.9%	-24.2	10.0%	-13.4%	-7.9%
O=C(Nc1ccc(F)c(Cl)c1)c1cc(C2CCCCN2C(=O)CCCc2ccccc2)on1 (centres undefined)	?	nt	-7.1	18.4µM*	-4.1%	-0.5%
COc1ccc(C(c2c(O)cc(C)n(Cc3ccco3)c2=O)N2CCCCC2)cc1OC (centres undefined)	-10.6%	nt	nt	-0.9%	nt	nt
CCOc1ccc(N(CC(=O)Nc2ccc(OC)cc2)C2=NC3CS(=O)(=O)CC3S2)cc1 (centres undefined)	1.8%	?	-58.4*	-22.8%	-9.0%	-14.3%
COc1ccc(C(=O)Nc2ccc(O)c3ccccc23)cc1OC	?	-3.3%	17.0	?	-19.3%	-11.9%
Nc1nc(=O)n(C2OC(CO)C(O)C2O)cc1Cl (centres undefined)	?	nt	nt	5.17µM*	nt	nt
CCOc1ccc(NC(=O)NC(CC)Cn2nnc3ccccc3c2=O)cc1 (centres undefined)	-23.6%	nt	nt	-24.4%	nt	nt
COc1cccc(NC(=O)c2ccc(NC(=O)C3CC(=O)OC34CCCCC4)cc2)c1 (centres undefined)	18.4µM*	-0.5%	0.0	?	1.3%	5.4%
O=C(/C=C/c1ccco1)NC(=S)Nc1cccc(-c2nc3ccccc3o2)c1	4.61µM*	?	37.5	3.26µM*	5.8µM*	5.17µM*
Cc1ccc(OCC(=O)Nc2ccc(N3CCN(C(=O)c4ccco4)CC3)cc2)cc1	?	-8.2%	-58.9*	23.1µM*	-14.6%	-17.9%
c1ccc(C2=Nn3c(nnc3-c3ccncc3)SC2)cc1	?	21.8%	-18.4	?	5.1%	3.2%
O=C(NCc1cccnc1)/C(=C/c1ccc(-c2ccc(Cl)cc2)o1)S(=O)(=O)c1ccccc1	5.17µM*	nt	-105.8*	7.31µM*	5.62µM*	6.31µM*
COc1ccc(Br)cc1/C=N/NC(=O)CNC(=O)/C=C/c1ccccc1	16.4µM*	12.3%	88.5	13µM*	?	?
CC(=O)NC(c1cccs1)c1cc(F)c2cccnc2c1O (centres undefined)	nt	5.01µM*	nt	nt	nt	nt
COCCNC(=O)/C(C#N)=C/c1c(N2CCCCCC2)nc2ccccn2c1=O	-10.9%	18.1%	-13.6	?	10.5%	?
c1ccc(-c2nc3c(ccc4ccccc43)[nH]2)nc1	?	-6.1%	-10.5	23.1µM*	-12.8%	-10.1%
COc1cccc2sc(Nc3nc(-c4cc5ccccc5oc4=O)cs3)nc12	4.61µM*	-12.3%	59.3	4.61µM*	2.06µM*	5.17µM*
COc1cc(-c2cc(=O)c3c(C)cc(O)cc3o2)cc(OC)c1OC	?	-3.1%	14.2	8.2µM*	13.8%	12.0%
C/C(=N\NC1=N[C@H]2CS(=O)(=O)C[C@H]2S1)c1ccccc1	16.4%	1.8%	-2.2	-0.4%	4.5%	9.2%
Cc1cccc(NC(=S)NCCC(c2ccccc2)c2ccccc2)c1	?	-0.1%	-6.9	16.4µM*	-8.4%	-2.2%
SMILES	DT40 TDP1 CPT	uPA surface inh	IL1B secr inh	DT40 TDP1 no CPT	HT1080 IDH1KD tx	HT1080NT lethal
Cc1sc2ncnc(N3CCC(C(=O)Nc4ccc(OC(F)F)c(Cl)c4)CC3)c2c1C	?	5.5%	9.3	?	-22.3%	-25.5%
CCCCN(C=O)c1c(CC)nc2ccc(C(=O)N3CCN(c4ccccc4)CC3)cn12	?	nt	-0.8	?	-4.9%	0.2%
CCN1CCCC1CNc1ncnc2c1[nH]c1ccc(Cl)cc12 (centres undefined)	?	0.8%	-110.0*	?	?	14.6µM*
CCCC(=O)N1CCCN(c2nc(N)c3cc(OC)c(OC)cc3n2)CC1	-5.1%	nt	nt	-20.6%	nt	nt
Cc1[nH]n(-c2ccccc2)c(=O)c1/C=N/NC(=O)c1cccc(F)c1	5.17µM*	?	72.9	4.11µM*	7.31µM*	10.3µM*
Cc1ccc2c(c1)c(/C=C/c1cc[n+](C)cc1)c(C)n2C	0.517µM*	-1.5%	-62.7*	0.411µM*	?	?
Cc1ccc(CNC(=O)C2CCCN(c3nn4c(=O)cc(C)nc4s3)C2)cc1 (centres undefined)	10.5%	0.3%	-11.6	?	5.1%	7.7%
CC(=O)Nc1ccc(-c2ccnc3c2CC(C(=O)NCCc2ccccc2)O3)cc1 (centres undefined)	?	nt	53.5	?	0.0%	-14.5%
O=C(CCc1ccc(S(=O)(=O)N2CCOCC2)cc1)OCC(=O)c1ccccc1F	-1.3%	-6.6%	0.0	1.2%	3.2%	-1.5%
COc1ccc(C)cc1Nc1n[n+](-c2ccccc2)c(-c2ccc(OC)c(OC)c2OC)s1	16.4µM*	?	58.6	18.4µM*	?	?
Cc1ccc(OCCC(=O)OCC(=O)Nc2c(C)nn(-c3ccccc3)c2C)cc1	4.7%	-0.8%	15.1	6.6%	4.9%	6.9%
Cc1ccc(Cc2c(-c3ccc(F)cc3)nc3ccc(Cl)cn23)cc1	?	nt	41.8	?	-12.7%	2.6%
O=C(CSc1ncnc2nc[nH]c12)c1ccc2ccccc2c1	?	-10.8%	5.3	11.6µM*	?	23.1µM*
CCN(CC)C(=O)CSc1nc(N)c2c3c(sc2n1)CC(C)CC3 (centres undefined)	?	-8.3%	-29.2	20.6µM*	?	-22.2%
O=C(CSc1nnc(CNc2ccccc2)o1)c1ccc2c(c1)OCCO2	?	-4.6%	-67.8*	?	-4.2%[9.24 µM]	-23.4%
CC(OC(=O)CN1C(=O)NC2(CCCC2)C1=O)C(=O)c1ccccc1 (centres undefined)	7.9%	3.7%	15.8	5.6%	20.6%	0.1%
O=C(O)C[C@@H](O)C(=O)O	-26.1%	9.5%	2.8	0.4%	3.1%	14.0%
CCCCNC(=O)CCC(=O)Nc1ccc2nc(N3CCC(C)CC3)cc(C)c2c1	?	-6.6%	-6.1	?	-14.0%	-27.2%
CCn1c(-c2ccccc2)c(C(=O)CCl)c2ccccc21	3.66µM*	?	-108.1*	2.59µM*	20.6µM*	?
